Screens as filed in PubChem.
PLK1 PBD inh – inhibitors of human PLK1 polo-box domain binding. P53350. Plk1 PBD binding of FITC phosphopeptide, fluorescence polarization. Potency, µM, without a hit: max response, negative = inhibition, usual class: inhibitors. 2.8% of 360,000 active. AID 720504; further: series mostly up to about 57 µM; on the % scale 0 is the no-effect control and ±100 the full control effect; nearly all actives have a fitted effect of over 65% in size
BAZ2B inh – inhibitors of human BAZ2B bromodomain; Q9UIF8; AlphaScreen BAZ2B-H3K14Ac peptide displacement; Potency, µM (titrated, usually from 114 µM), for the others: at the highest dose activity change, negative = inhibition, actives largely listed as inhibitors; 4.4% of 360,000 active; further: on the % scale 0 is the no-effect control and ±100 the full control effect; nearly all actives have a fitted effect of over 60% in size
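Inhibition is scored as reduced AlphaScreen emission. The BAZ2B/b-H3(5-23)K14Ac complex (50 nM each) in PBS pH 7.4, 0.01% Tween-20 meets compound (up to 110 uM) for 30 min at RT before bead addition.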
JMJD2A Tudor – JMJD2A Tudor domain (human) inhibition. AlphaScreen JMJD2A-Tudor / H3K4me3 peptide binding. O75164. 4.4% of 390,000 active. Potency, µM (doses to about 114 µM), for inactives: at the top dose activity change, negative = inhibition, actives largely listed as inhibitors; further: on the % scale 0 is the no-effect control and ±100 the full control effect; nearly all actives have a fitted effect of over 50% in size
G9a inh – blocks human histone lysine methyltransferase G9a; G9a H3K9 monomethylation, AlphaScreen, 2 h; Potency, µM (series often up to 102 µM), for inactives: at the highest dose activity, negative = inhibition, usual class: inhibitors; 8.8% of 350,000 active; AID 504332; further: on the % scale 0 is the no-effect control and ±100 the full control effect; nearly all actives have a fitted effect of over 75% in size
Target sequence (Q96KQ7 913-1193 limits assumed): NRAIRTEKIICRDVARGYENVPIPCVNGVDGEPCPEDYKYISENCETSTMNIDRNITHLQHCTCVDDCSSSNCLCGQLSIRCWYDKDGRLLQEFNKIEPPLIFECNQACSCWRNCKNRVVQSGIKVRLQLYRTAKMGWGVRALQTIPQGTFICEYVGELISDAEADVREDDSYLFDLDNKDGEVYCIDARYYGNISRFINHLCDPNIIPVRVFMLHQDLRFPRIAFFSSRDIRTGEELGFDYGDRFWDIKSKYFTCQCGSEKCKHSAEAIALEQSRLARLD
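Step 1: enzyme (final 20 nM) with compound, 15 min RT. Step 2: substrate peptide 500 nM and SAM 20 uM, 2 h RT. Step 3: anti-H3K9me1 antibody and AlphaScreen beads, 10 min, then plate read.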
HP1b binding inh – blocks HP1-beta chromodomain binding to methylated histone tails; P83916; AlphaScreen HP1-beta / biotin-H3K9me3 peptide binding; Potency, µM (doses to about 114 µM), inactives show at the top dose activity change, negative = inhibition, most hits filed as inhibitors; 0.56% of 390,000 active; AID 540317; further: nearly all actives have a fitted effect of over 70% in size
Target sequence (P83916 whole entry, looked up): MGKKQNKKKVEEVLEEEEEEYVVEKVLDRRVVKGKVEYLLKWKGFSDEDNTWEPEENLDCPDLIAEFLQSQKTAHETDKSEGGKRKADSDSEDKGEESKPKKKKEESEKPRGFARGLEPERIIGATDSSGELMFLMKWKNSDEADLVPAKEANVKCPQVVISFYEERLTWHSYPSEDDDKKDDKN
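HP1-beta protein (50 nM final) preincubated 30 min at room temperature with biotinylated H3(1-18)K9me3 peptide (50 nM) in PBS pH 7.4, 0.01% Tween-20, then compound added for 30 min. AlphaScreen streptavidin donor/nickel chelate acceptor beads (10 ug/mL final), 30 min dark, luminescence read.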
Sfp inh – inhibitors of Bacillus subtilis Sfp phosphopantetheinyl transferase | Q9F4F7 | Biochemical Sfp PPTase activity, qHTS | Potency, µM, for inactives: largest response in the series, negative = inhibition, usual class: inhibitors | 3.5% of 310,000 active | AID 1490;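 further: the enzyme is Sfp with the accession as filed and its product quenches rhodamine fluorescence; 0% = enzyme reaction without inhibitor and -100% = no enzyme wells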
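Buffer: 50 mM Hepes-Na pH 7.6, 10 mM MgCl2, 0.01% Nonidet P-40, 0.01% BSA. Enzyme 15 nM, pre-exposed to compound 15 min; substrates then added and fluorescence change tracked over 30 min.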
* marks the source's active call; other numbers are inactive results; ? = inconclusive; · = not tested or not shown; ! = a repeat was not active; [ ] = remark or other dose. This is a sample that favours compounds with a hit; in the whole collection about 12% have one here. The call rests on the fitted dose curve; in most records, active means well fitted curve in the direction sought with a large enough effect; inconclusive means small, poorly fitted or top-dose-only effect, or another doubt; inactive means no such curve, though single readings can be large; an effect the other way counts as inactive or inconclusive. Potency means the concentration at half of the fitted maximal effect.

SMILES	PLK1 PBD inh	BAZ2B inh	JMJD2A Tudor	G9a inh	HP1b binding inh	Sfp inh
CC(C)CNC(=S)N(CCCO)Cc1cc2cc3c(cc2[nH]c1=O)OCO3	-6%	-8%	-10%	40µM*	37%	-4%
CCn1c(N)c(C(=O)N2CCOCC2)sc1=S	15µM*	-9%	-25%	10µM*	?	45µM*
CCC(COC)Oc1cc(NCc2ccccc2)c2ncn(C(C)C)c2c1 (stereo unspecified)	?	50µM*	50µM*	1%[0.501 µM]	-25%	·
COc1ccccc1CCNC(=O)c1ccc2nc[nH]c2c1	-1%	50µM*	-21%	-1%	14%	9%
CNC1=C([N+](=O)[O-])CC([N+](=O)[O-])=C(N2CCNCC2)N1C	-16%	-1%	-12%	45µM*	9%	19%
CCOC(=O)c1c(C)[nH]sc1=S	?	-3%	25µM*	3.5µM*	?	?
COc1cc(/C=N/NC(=O)c2cccc(S(=O)(=O)N3CCCC3)c2)ccc1O	-7%	3%	-24%	5%[0.501 µM]	15%	·
CC(=O)N1CCN(c2ccc(S(=O)(=O)N3CCCCC3)cc2[N+](=O)[O-])CC1	5%	·	-10%	·	15%	·
C=CCc1cccc(OC)c1OCCOCCNCCO	0%	56µM*	5.6µM*	11µM*	-28%	-14%
O=C(O)COc1ccccc1/C=N/NC(=O)CNC(=O)c1ccc(F)cc1	8.4µM*	?	-7%[11.4 µM]	·	-8%	3%
CCOC(=O)CSC1=C(C#N)C(c2ccc3c(c2)OCO3)CC(=O)N1 (stereo unspecified)	-17%	0%	5%[11.4 µM]	-20%[59 µM]	33%	-6%
O=C(CCCSc1nc2ccccc2[nH]1)NCc1ccccc1Cl	-5%	-2%	-17%	35µM*	?	12%
CCn1nc(C)c(CCN(C)C(=O)Nc2ccc(C)c(Cl)c2)c1C	·	0%	-3%	2%[59 µM]	8%	·
COc1ccc(-c2n[nH]c(=S)n2Cc2ccccc2)cc1	-18%	-10%	25µM*	·	4%	-18%
CCOC(=O)CSC1=C(C#N)C(c2ccc(F)cc2)C(C(C)=O)=C(C)N1 (stereo unspecified)	-11%	41%	4%	?	44%	?
COC(=O)c1c[nH]c(=S)n1Cc1ccccc1	-9%	·	2.8µM*	·	18%[57 µM]	·
CCOC(=O)c1c(-c2ccccc2)oc2cc(CN(C)C)c(O)c(CN(C)C)c12	-8%	·	50µM*	·	-18%	·
COc1ccccc1CNCc1ccc2c(c1)OCO2	-4%	·	·	·	·	·
Cn1c(=O)n(Cc2ccco2)c(=N)c2c3c(sc21)CCC3	-10%	?	?	-2%[59 µM]	7%	-11%
CCNc1ccc(S(=O)(=O)N(C)C)cc1NCC(=O)Nc1ccc(F)c(Cl)c1	-4%	?	?	50µM*	?	-2%
Cc1ccc(C(=O)c2ccc([N+](=O)[O-])cc2)cc1	0%	?	-35%	?	-10%	3%
O=c1c2ccc(Cl)cc2[nH]c(=S)n1CCCN1CCOCC1	-20%	-30%	?	45µM*	15%	-12%
COc1ccccc1N=C(C)C1=C(O)CC(c2ccccc2)CC1=O (stereo unspecified)	-3%	?	?	50µM*	18%	14%
COc1cccc(NC(=O)NC2(C(F)(F)F)Oc3ccccc3O2)c1	-8%	11%	71µM*	3.5µM*	20%	-7%
Cc1cc(C)cc(N=Cc2ccc([N+](=O)[O-])s2)c1	-5%	25µM*	20µM*	40µM*	45µM*	12%
SMILES	PLK1 PBD inh	BAZ2B inh	JMJD2A Tudor	G9a inh	HP1b binding inh	Sfp inh
O=C1Nc2c(ccc(Cl)c2Cl)C(=O)C1(F)c1ccccc1 (stereo unspecified)	-29%	-26%	-22%	45µM*	0%	-10%
C=Cc1ccc(Cn2c(=O)n(CCCOC)c(=O)c3sccc32)cc1	6%	5%	-5%	·	39%	2%
CCN1CCCc2cc(CN(CCN3CCOCC3)C(=S)Nc3cccc(C)c3)ccc21	-8%	8.9µM*	11µM*	?	?	15%
COc1ccc(N2CCN(C(c3ccco3)c3sc4nc(C)nn4c3O)CC2)cc1 (stereo unspecified)	-16%	?	-25%	45µM*	2%	-10%
COc1ccccc1N1CCN(c2nccc(C)n2)CC1	-1%	2%	-16%	40%	17%	5%
O=C(Nc1nccs1)C1CCCN1S(=O)(=O)c1ccc(Cl)cc1 (stereo unspecified)	-4%	·	-13%	-46%[59 µM]	22%	9%
CCN1CCN(CCCOc2ccccc2-c2ccccc2)CC1	-13%	28µM*	22µM*	·	-5%	?
CC(C)[C@@H](CC(=O)N[C@@H]1CCCC[C@H]1C(=O)N[C@H](CC(=O)N[C@@H](CCC(=O)O)CC(=O)O)Cc1ccccc1)NC(=O)C[C@H](Cc1ccccc1)NC(=O)[C@@H]1CNCC[C@H]1N	·	·	·	·	·	-25%
NC(C(=O)O)C1ON=C(Cl)C1O (stereo unspecified)	0%	·	79µM*	·	44%	·
Cc1cc(/C=C2\SC(=O)NC2=O)c(C)n1-c1ccc(N2CCOCC2)cc1	-4%	-4%	-17%	·	27%	-12%
CCN(CC)c1ccc(NC(=O)CCNS(=O)(=O)c2ccc3c(c2)CCC(=O)N3)c(C)c1	-10%	35µM*	?	40µM*	?	15%
C/C(=C\c1ccccc1)CN1CCC(C(=O)N2CCC(C)CC2)CC1	-22%	?	-1%[11.4 µM]	10µM*	-30%	-10%
CN(C)c1ccc(CNc2ncc(Br)cc2Br)cc1	1%	14µM*	20µM*	40µM*	-66%	-7%
CC[N+](CC)(CC)CCOc1ccc(/C=C/c2ccccc2)cc1	0%	56µM*	?	9%[59 µM]	13%	-15%
COc1ccc(NC(=O)CC(NCc2ccccn2)C(=O)O)cc1 (stereo unspecified)	-7%	3.2µM*	13µM*	8%	40%	10%
CCCN1CCN(CCNC(=O)Nc2ccc(OC)c(OC)c2)CC1	·	-30%	-13%	-6%[59 µM]	3%	·
CCn1cc(/C=C(\NC(=O)c2ccccc2F)C(=O)NCCCn2ccnc2)c2ccccc21	-8%	?	-33%	0%	14%	13%
S=C(c1ccc2c(c1)OCO2)N1CCCC1	-11%	-2%	-8%	4%[59 µM]	8%	10%
CCOC(=O)C1CCCN(CCC(=O)Nc2cc(C)cc(C)c2)C1 (stereo unspecified)	-7%	-4%	-9%	18%	29%	-10%
CCc1ccc(/C=C2/SC(=S)N(CCCC(=O)Nc3ccccc3C(=O)O)C2=O)cc1	24µM*	-27%	50µM*	?	-8%	16%
Cc1ccc(C)c(NC(=O)COC(=O)CNC(=O)c2ccccc2Cl)c1	-7%	-5%	-12%	0%	29%	19%
C=CCn1c(=S)[nH]c2scc(-c3ccc(C)o3)c2c1=O	?	-1%	?	50µM*	-11%	28µM*
